# RORgamma inh = qHTS for inhibitors of ROR gamma transcriptional activity; 310,000 compounds, 5.4% hits; AID 2551, 2010; Potency, µM (top dose mostly 53.6 µM), for inactives: at the highest dose activity change, negative = inhibition, hits mostly inhibitors; Drosophila S2 Gal4-RORgamma UAS-luciferase reporter, 20 h; Nuclear receptor ROR-gamma (Mus musculus), P51450; note: potency is the fitted concentration of half-maximal effect; nearly all actives have a fitted effect of over 60% in size
# Target sequence (P51450 whole entry, looked up, the tested form may be a part): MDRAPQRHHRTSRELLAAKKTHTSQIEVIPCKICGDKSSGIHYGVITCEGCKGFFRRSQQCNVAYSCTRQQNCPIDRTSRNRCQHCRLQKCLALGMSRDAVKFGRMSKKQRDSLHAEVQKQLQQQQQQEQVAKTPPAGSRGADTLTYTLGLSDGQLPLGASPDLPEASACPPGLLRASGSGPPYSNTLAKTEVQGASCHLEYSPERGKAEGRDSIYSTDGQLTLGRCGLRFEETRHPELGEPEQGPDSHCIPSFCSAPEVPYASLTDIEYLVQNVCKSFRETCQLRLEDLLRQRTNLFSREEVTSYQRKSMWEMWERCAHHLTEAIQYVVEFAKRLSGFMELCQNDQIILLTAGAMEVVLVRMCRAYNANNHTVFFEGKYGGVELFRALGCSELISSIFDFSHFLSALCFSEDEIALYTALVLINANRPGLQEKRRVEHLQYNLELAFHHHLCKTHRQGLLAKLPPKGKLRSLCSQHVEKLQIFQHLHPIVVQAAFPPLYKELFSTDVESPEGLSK
#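 Schneider cells (Drosophila), stable Gal4 DBD–ROR gamma + UAS-luc; 1 hr cmpd preincubation; Cu2+ induction 700 uM final; 20 hr ambient; luminescence.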
# TDP1 cell noCPT = qHTS for Inhibitors of human tyrosyl-DNA phosphodiesterase 1 (TDP1): qHTS in cells in absence of CPT | DT40 Tdp1-/- hTDP1 cells, no CPT, ATP luminescence, 48 h | Potency, µM (top dose mostly 46.2 µM), inactives show at the highest dose activity change, negative = growth inhibition, usual class: inhibitors | 420,000 compounds, 15% hits; note: potency is the fitted concentration of half-maximal effect; nearly all actives have a fitted effect of over 55% in size
#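 Chicken DT40 Tdp1-/- cells complemented with human TDP1, screened without camptothecin (DMSO vehicle only), 400 cells/well. Compounds pin-transferred, cells incubated at 37 °C for at least 48 hr. Growth read as ATP-dependent luminescence (CellTiter-Glo, 30 min at RT).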
# VP16 counter = VP16 counterscreen qHTS for inhibitors of ROR gamma transcriptional activity | AID 2546, 2010 | Drosophila S2 Gal4-VP16 UAS-luciferase, luminescence, 20 h | 310,000 compounds, 3.5% hits | Potency, µM (top dose mostly 53.6 µM), inactives show top-dose activity, negative = inhibition, actives largely listed as inhibitors;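 note: Gal4-VP16 expression switched on by copper sulfate through the metallothionein promoter; potency is the fitted concentration of half-maximal effect; nearly all actives have a fitted effect of over 50% in size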
# ELG1 repair inh = qHTS screen for small molecules that inhibit ELG1-dependent DNA repair in human embryonic kidney (HEK293T) cells expressing luciferase-tagged ELG1; HEK293T ELG1-luciferase reporter, luminescence, 16 h; DNA damage induced by 5-fluorouridine; Potency, µM (highest dose often 46.1 µM), without a hit: at the top dose activity change, negative = inhibition, most hits filed as inhibitors; 330,000 compounds, 2.3% hits; AID 504467, 2011; note: potency is the fitted concentration of half-maximal effect; nearly all actives have a fitted effect of over 55% in size
#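 Cells (2,000 per well) received 5-fluorouridine plus test compound or DMSO and were incubated 16 hr at 37 °C, 5% CO2. Luciferase activity was read by luminescence 30 min after ONE-Glo addition; signal suppression marked inhibition of damage-induced ELG1 function.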
# DT40 TDP1 CPT = qHTS for Inhibitors of human tyrosyl-DNA phosphodiesterase 1 (TDP1): qHTS in cells in presence of CPT. chicken DT40 Tdp1-/-;hTDP1 cells + 20 nM CPT, ATP luminescence, 48 h. Potency, µM (top dose mostly 46.2 µM), for the others: at the top dose activity change, negative = growth inhibition, actives largely listed as inhibitors. AID 686979, 2013. 420,000 compounds, 12% hits; note: potency is the fitted concentration of half-maximal effect; nearly all actives have a fitted effect of over 55% in size
#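 Chicken DT40 Tdp1-/- cells complemented with human TDP1, 400 cells/well, exposed to compounds plus 20 nM camptothecin for at least 48 h at 37 C; viability read as ATP content by CellTiter-Glo luminescence.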
# IL1B secr inh = qHTS for Inhibitors of Inflammasome Signaling: IL-1-beta AlphaLISA Primary Screen; THP-1 LPS/ATP IL-1B secretion, AlphaLISA, 16 h; active compounds read low; activity change, % at 57.5 µM; 360,000 compounds, 4.7% hits; AID 743279, 2014; in the data active = activity change below about -50%; inconclusive = mostly about -30% to -49%
#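 Secreted IL-1B measured by AlphaLISA bead assay after 16 h compound exposure of THP-1 cells; compounds (final up to 57.5 uM) added 1 h before LPS (250 ng/mL) and ATP (1.25 mM) stimulation; lower signal means less secretion.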
# ELG1 FLuc counter = qHTS screen for small molecules that inhibit ELG1-dependent DNA repair: Hit Confirmation in Cell-Based Luciferin Assay; shares compounds with ELG1 repair inh; cell-free firefly luciferase luminescence counter-screen, ViewLux; Potency, µM (titrated, usually from 46.1 µM), inactives show top-dose activity change, negative = inhibition, actives largely listed as inhibitors; 350 compounds, 3% hits; AID 624247, 2012; note: potency is the fitted concentration of half-maximal effect
# ELG1 Luc conf = HTS assay for small molecules that inhibit ELG1-dependent DNA repair in human embryonic kidney (HEK293T) cells expressing luciferase-tagged ELG1: Hit Confirmation; HEK293T ELG1-luciferase levels, luminescence; cells co-treated with 5-fluorouridine; Potency, µM (highest dose often 46.1 µM), without a hit: top-dose activity change, negative = inhibition, most hits filed as inhibitors; 670 compounds, 68% hits; shares compounds with ELG1 repair inh; note: potency is the fitted concentration of half-maximal effect; nearly all actives have a fitted effect of over 55% in size
# ELG1 MMS Luc = inhibits ELG1-dependent repair under MMS stimulation in HEK293T cells. shares compounds with ELG1 repair inh. HEK293T luciferase-tagged ELG1 level, MMS stimulated. Potency, µM (doses to about 46.1 µM), for inactives: at the top dose activity change, negative = inhibition, most hits filed as inhibitors. 670 compounds, 53% hits; note: potency is the fitted concentration of half-maximal effect; nearly all actives have a fitted effect of over 60% in size
# ELG1 5FU viab = qHTS screen for small molecules that inhibit ELG1-dependent DNA repair: Hit Confirmation with 5FU Viability | cell viability with 5-FU, ELG1-dependent repair | Potency, µM (top dose mostly 46.1 µM), for inactives: top-dose activity change, negative = viability loss, usual class: cytotoxic | shares compounds with ELG1 repair inh | 670 tested, under 10 active;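 note: ELG1-luc HEK293T cells cotreated with 5-fluorouridine at 10 µM final; potency is the fitted concentration of half-maximal effect; viability measured 16 h after compound addition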
# ELG1 MMS viab = qHTS screen for small molecules that inhibit ELG1-dependent DNA repair: Hit Confirmation with MMS Viability; Potency, µM (series often up to 46.1 µM), for the others: at the top dose activity change, negative = viability loss, most hits filed as cytotoxic; 670 compounds, 33% hits; shares compounds with ELG1 repair inh; Cell viability with MMS, ELG1-dependent DNA repair;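 note: ELG1-luc HEK293T cells co-treated with 10 µM MMS; potency is the fitted concentration of half-maximal effect; viability read 16 h after compound addition; nearly all actives have a fitted effect of over 60% in size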
# Cell viab unstim = qHTS screen for small molecules that inhibit ELG1-dependent DNA repair: Hit Confirmation with Unstimulated Viability Assay. shares compounds with ELG1 repair inh. 900 compounds, 8% hits. cell viability counter-screen, unstimulated, luminescence. Potency, µM (titrated, usually from 45.9 µM), for inactives: at the top dose activity change, negative = loss of viability, actives largely listed as cytotoxic. AID 624252, 2012;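 note: potency is the fitted concentration of half-maximal effect; compound exposure lasted 16 hours before reading; nearly all actives have a fitted effect of over 55% in size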
# FLuc enzyme = qHTS screen for small molecules that inhibit ELG1-dependent DNA repair: Hit Confirmation in Biochemical Luciferin Assay | shares compounds with ELG1 repair inh | purified firefly luciferase, luminescence counter-screen | Potency, µM (highest dose often 57.5 µM), without a hit: at the highest dose activity, negative = inhibition, hits mostly inhibitors | 350 compounds, 10% hits; note: potency is the fitted concentration of half-maximal effect
# Active calls of the source: *; ? = inconclusive; nt = not tested or not shown; [ ] = dose if it differs, or a comment. Compounds with a hit are over-represented: about 21% of the library has one in this group of screens. Unless noted, calls come from the whole dose curve; as a rule, active = well fitted curve in the direction sought with a large enough effect; inconclusive = small, poorly fitted or top-dose-only effect, or another doubt; inactive = no such curve, though single readings can be large; an effect the other way counts as inactive or inconclusive. % is set by controls: 0 for no effect and ±100 for the full control effect.
SMILES,RORgamma inh,TDP1 cell noCPT,VP16 counter,ELG1 repair inh,DT40 TDP1 CPT,IL1B secr inh,Cell viab unstim,others
COc1cc(OC)c2c(-c3cccc(-c4ccc(N(C)C)cc4)c3)cc(=O)oc2c1,-4.9%,1.16µM*,-12.3%,?,1.84µM*,64.6,-13.1%,
CC(=O)Oc1ccc(-c2nc(-c3ccccc3)no2)cc1,nt,?,nt,nt,?,nt,?,
COc1cccc(Oc2nc(C)nc3c2oc2ccccc23)c1,nt,?,nt,nt,-20.7%,nt,nt,
Cc1ccc(S(=O)(=O)N2CCCCC2c2cccnc2)c(C)c1C (configuration not stated),36.0%,23.1µM*,-23.2%,0.82µM*,?,0.0,?,ELG1 FLuc counter=1.0%;ELG1 Luc conf=0.0141µM*;ELG1 MMS Luc=14.1µM*;ELG1 5FU viab=-0.7%;ELG1 MMS viab=19.9µM*;FLuc enzyme=2.8%
Cc1cc(C)c(C)c(S(=O)(=O)NCCCN2CCCC2=O)c1C,?,-13.8%,24.7%,3.6%,4.4%,11.0,nt,
CCC(=O)N1c2ccccc2CC1C(=O)NCc1ccccc1C (configuration not stated),nt,-4.0%,nt,nt,-12.7%,nt,nt,
Cc1ccc(-n2nc(CN3CCOCC3)c(-c3ccccc3)c2N)cc1Cl,-2.9%,20.6µM*,-0.1%,1.64µM*,29.1µM*,-2.5,-1.2%,ELG1 Luc conf=1.41µM*;ELG1 MMS Luc=17.7µM*;ELG1 5FU viab=?;ELG1 MMS viab=25µM*
CSc1nc(O)c(C(c2ccc(O)cc2)c2c(O)nc(SC)[nH]c2=O)c(=O)[nH]1,21.8%[1.91 µM],14.9%,4.9%,8.8%,-10.8%,3.5,nt,
Nc1cc[n+](CC(=O)Nc2ccccc2)cc1,7.0%,-11.9%,4.3%,5.9%,-8.2%,-7.5,nt,
CCc1ccc(NC(=O)C(=O)NCCc2sc3nc(-c4ccc(OC)cc4)nn3c2C)cc1,nt,-3.0%,nt,nt,-4.4%,nt,nt,
C/C(Cl)=C\Cn1c(NCCc2ccccc2)nc2c1c(=O)n(C)c(=O)n2C,7.08µM*,0.82µM*,3.55µM*,5.17µM*,0.651µM*,-51.9*,?,ELG1 FLuc counter=-9.5%;ELG1 Luc conf=12.6µM*;ELG1 MMS Luc=5µM*;ELG1 5FU viab=-1.1%;ELG1 MMS viab=?;FLuc enzyme=-0.6%
COc1ccc(NC(=O)N(C)C[C@H]2Oc3ccc(NC(=O)C4CC4)cc3CC(=O)N([C@@H](C)CO)C[C@@H]2C)cc1,nt,5.3%,nt,6.5%,6.4%,19.0,nt,
CCOC(=O)c1cnn(-c2ccccc2)c1-n1cccc1,-14.1%,-16.9%,10.7%,-3.3%,-7.1%,3.4,nt,
Cc1ccc(Sc2ccc(N)cn2)cc1,19.2%,-8.5%,?,?,-1.8%,11.9,nt,
COCCn1c(SCC(=O)NCc2ccccc2)nc2ccccc21,1.7%,-19.1%,-1.4%,-3.8%,7.3%,10.0,nt,
Cn1cnc2c(F)c(Nc3ccc(Br)cc3Cl)c(C(=O)NOCCO)cc21,nt,3.0%,nt,nt,0.5%,nt,-24.9%,
CCCCNC(=O)c1nc(C2CCN(S(=O)(=O)c3ccccc3)CC2)oc1-c1cccc(C(F)(F)F)c1,nt,-19.5%,nt,nt,?,-23.9,nt,
O=C1CC(C(=O)N2CCCc3ccccc32)CN1c1ccc(Cl)cc1 (configuration not stated),31.2%,?,26.7%,15.6%,-15.9%,-2.5,nt,
O=C(/C=C/c1ccccc1)CC(=O)c1ccccc1,nt,?,nt,nt,?,-17.7,nt,
CC(C)Nc1ncnc2ccc(Br)cc12,-12.9%,4.11µM*,?,2.31µM*,4.11µM*,-6.1,?,ELG1 Luc conf=3.53µM*;ELG1 MMS Luc=7.91µM*;ELG1 5FU viab=-5.1%;ELG1 MMS viab=9.96µM*
COc1ccc(CCN(Cc2cccs2)S(=O)(=O)c2ccc(S(=O)(=O)N3CCCCCC3)cc2)cc1OC,-9.0%,9.2µM*,-6.6%,2.91µM*,?,5.6,-17.0%,ELG1 Luc conf=?;ELG1 MMS Luc=4.45µM*;ELG1 5FU viab=-10.3%;ELG1 MMS viab=7.05µM*
